Assay results taken from PubChem BioAssay AID624304 (Sanford-Burnham Center for Chemical Genomics, 2012).
About 1,800 (0.5%) of roughly 360,000 compounds were called active. Shown is part of a subset that was picked to be rich in actives. A number with no mark means an inactive call.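 The calls were made as follows: active = interference check ratio from 0.5 to 1.5 plus GFP to RFP signal ratio inhibition reaching or exceeding a fixed threshold (cut at about 30% in these data, passing the limit was not always enough); inactive = the rest.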

test: gst-4 reporter inhibition in live C. elegans – whole organism, uHTS, GFP/RFP fluorescence ratio, strain VP596, SKN-1 inhibitor project, primary screen (AID 624304); conditions: C. elegans VP596 Pgst-4::GFP/RFP ratio, acrylamide-induced, 24 h; at 21.8 µM; stronger effect = higher value

| Compound | inhibition |
| --- | --- |
| O=C(CSc1cccc[n+]1[O-])c1ccc(-c2ccccc2)cc1 | -20.6% |
| Cc1nn(CC#N)c(=O)n1N(C)c1ncc(C(F)(F)F)cc1Cl | -3.68% |
| Cc1nn(CC2CC2)c(=O)n1N(C)c1ncc(C(F)(F)F)cc1Cl | 3.57% |
| Cc1[nH]c(C)c(S(=O)(=O)N2CCN(c3cccc(C(F)(F)F)c3)CC2)c1C(=O)N1CCCC1 | 16.8% |
| CC/C(=C\c1ccc(Cl)cc1)c1ccncc1 | 57.3% (active) |
| COC(=O)c1ccc(N(CC(=O)NC2CCCC2)C(=O)CNC(=O)c2ccco2)cc1 | 13.4% |
| CN1CCN(c2ccccc2NC(=O)COc2ccc(C3CCCCC3)cc2)CC1 | -4.71% |
| OC(c1nnc(-c2ccccc2)o1)c1cccs1 (stereo unspecified) | -9.63% |
| O=C(CSc1nnc(-c2ccco2)o1)NCC(=O)c1ccccc1 | -0.628% |
| CCS(=O)(=O)c1ccc2oc(SCC(=O)N3c4ccccc4CC3C)nc2c1 (stereo unspecified) | -0.339% |
| CC(CCc1ccccc1)NC(=O)COC(=O)c1ccc(F)cc1 (stereo unspecified) | 3.96% |
| CCc1nc2c(OCC(=O)C(C)(C)C)cccn2c1N(C)C(=O)c1ccccc1F | 15.8% |
| Cc1c(C2=CCN(S(=O)(=O)c3ccc(Cl)cc3)CC2)c2ccccc2n1C | 40.5% (active) |
| COCCNC(=O)c1ccc(N2CCC3(CC2)OCCO3)c([N+](=O)[O-])c1 | -6.38% |
| O=C(NCc1ccccc1)C1CCN(C(=O)Cc2ccccc2)CC1 | 9.03% |
| CC(=O)Nc1ccc(NC(=O)CSc2nnc(COc3ccccc3C)n2CC2CCCO2)cc1 (stereo unspecified) | -7.59% |
| CCCCSc1[nH]c(=O)c(C(=O)OCC)cc1C#N | 48.3% (active) |
| CCOC(=O)C1=C(C)NC2=C(C(=O)CC(C)(C)C2)C1c1ccsc1 (stereo unspecified) | 1.51% |
| COc1cccc(C2SCC(=O)N2c2cccc(C)c2)c1OC (stereo unspecified) | 2.8% |
| Cc1ccc(-n2ncc3c(=O)n(-c4ccc(C)c(C)c4)c(-c4ccco4)nc32)cc1 | 18.1% |
| CCOC(=O)c1cc(C)nc(S(C)(=O)=O)c1C#N | 13.5% |

| Compound | inhibition |
| --- | --- |
| CCn1c(=S)[nH]c2cc(S(=O)(=O)N3CCOCC3)ccc21 | -5.66% |
| Cn1c(-c2ccco2)nc2cc3ccccc3cc21 | 41.7% (active) |
| Cc1ccc(Sc2cc(N3CCOCC3)nc(-c3ccccc3)n2)cc1 | 7.71% |
| Fc1cccc2ncnc(OCc3ccccc3)c12 | 3.79% |
| O=C(NCCCN1CCOCC1)C1CCCN(S(=O)(=O)N2CCCCC2)C1 (stereo unspecified) | 6.87% |
| CC(Oc1ccc(Cl)cc1)c1ccnn1S(C)(=O)=O (stereo unspecified) | 33.3% (active) |
| COC(=O)CCCC1=CC2=CC(=O)C(C)(OC(=O)c3cccs3)C(=O)C2=CN1CC(C)C (stereo unspecified) | 41% (active) |
| NS(=O)(=O)c1cccc(NC(=O)COC(=O)/C=C/c2ccco2)c1 | 0.905% |
| CC(c1cccnc1)N(CCN(C)C)C(=O)Nc1ccc(Cl)c(Cl)c1 (stereo unspecified) | 0.83% |
| N/C(=N\OC(=O)Nc1ccccc1)c1ccno1 | 11.3% |
| Cc1nnsc1C(=O)N/N=C/c1cccc(C(F)(F)F)c1 | 6.82% |
| C=CC[C@@H](CC(=O)NCCO)C(=O)N[C@H](C)COC(=O)[C@@H](CC=C)CC(=O)OC(C)(C)C | 4% |
| CC(=O)N1CCN(c2ccccc2NC(=S)NC(=O)c2cc3ccccc3o2)CC1 | 6.86% |
| N#Cc1c(C(F)(F)F)cc(-c2ccccc2)nc1SCC(=O)N1CCOCC1 | 2.8% |
| CCOc1ccccc1NC(=O)c1cc(S(=O)(=O)N2CCC3(CC2)OCCO3)ccc1F | 3.17% |
| COC(=O)c1ccc(C2NC(=O)NC(C)=C2C(=O)N(C)C)cc1 (stereo unspecified) | 0.51% |
| COc1ccc(-c2csc(Nc3ccccn3)n2)cc1 | 40% (active) |
| COC(=O)c1ccc2nc(-c3cccc(Br)c3)c(Cc3ccccc3C(F)(F)F)n2c1 | -9.35% |
| O=C(N/N=C\c1cccc(Br)c1)c1ccccc1-n1cccc1 | 49.3% (active) |
| CCC(=O)Nc1ccc(S(=O)(=O)Nc2c(NC)c3ccccc3oc2=O)cc1 | 9.74% |
